target: pT7_6His-AlfaTag-HOXD13 (human, UniProt P35453 263-343); test: PADIT-seq; conditions: dsDNA, one strand shown
Sequence (P35453 263-343): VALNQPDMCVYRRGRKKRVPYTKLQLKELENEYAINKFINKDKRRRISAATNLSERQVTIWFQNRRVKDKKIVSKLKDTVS

Sequence | binding signal [log2FC]
CTCGAGGATATCAAGATCTGGCCTCGGCACCCCACGCGGAACCTCTAGCTAGCCGACTCACTATAGGGATAATCGCCCTGAGCAAAGACC | -1.03 ± 0.136
CTCGAGGATATCAAGATCTGGCCTCGGCCGCCCAGGCGGAACCTCTAGCTAGCCGACTCACTATAGGGATAATCGCCCTGAGCAAAGACC | -0.81 ± 0.134
CTCGAGGATATCAAGATCTGGCCTCGGCCGCCCAAAGGGAACCTCTAGCTAGCCGACTCACTATAGGGATAATCGCCCTGAGCAAAGACC | -0.802 ± 0.123
CTCGAGGATATCAAGATCTGGCCTCGGCTCAATAAAAGGAACCTCTAGCTAGCCGACTCACTATAGGGATAATCGCCCTGAGCAAAGACC | 2.74 ± 0.0786
CTCGAGGATATCAAGATCTGGCCTCGGCCCTTGGGCGGGAACCTCTAGCTAGCCGACTCACTATAGGGATAATCGCCCTGAGCAAAGACC | -0.886 ± 0.123
CTCGAGGATATCAAGATCTGGCCTCGGCGCGATAAAAGGAACCTCTAGCTAGCCGACTCACTATAGGGATAATCGCCCTGAGCAAAGACC | 1.22 ± 0.0747
CTCGAGGATATCAAGATCTGGCCTCGGCCTTTTATCTGGAACCTCTAGCTAGCCGACTCACTATAGGGATAATCGCCCTGAGCAAAGACC | 0.811 ± 0.0782
CTCGAGGATATCAAGATCTGGCCTCGGCGTTTTAGAGGGAACCTCTAGCTAGCCGACTCACTATAGGGATAATCGCCCTGAGCAAAGACC | 1.24 ± 0.114
CTCGAGGATATCAAGATCTGGCCTCGGCCGCTTACGCGGAACCTCTAGCTAGCCGACTCACTATAGGGATAATCGCCCTGAGCAAAGACC | -0.713 ± 0.125
CTCGAGGATATCAAGATCTGGCCTCGGCGCGTTTGCGGGAACCTCTAGCTAGCCGACTCACTATAGGGATAATCGCCCTGAGCAAAGACC | -0.387 ± 0.156
CTCGAGGATATCAAGATCTGGCCTCGGCTCGCTAAAAGGAACCTCTAGCTAGCCGACTCACTATAGGGATAATCGCCCTGAGCAAAGACC | 0.138 ± 0.111
CTCGAGGATATCAAGATCTGGCCTCGGCTTTGTAAAAGGAACCTCTAGCTAGCCGACTCACTATAGGGATAATCGCCCTGAGCAAAGACC | 1.2 ± 0.0832
CTCGAGGATATCAAGATCTGGCCTCGGCGCCCTAAAAGGAACCTCTAGCTAGCCGACTCACTATAGGGATAATCGCCCTGAGCAAAGACC | 0.248 ± 0.0833
CTCGAGGATATCAAGATCTGGCCTCGGCGGAATAAAAGGAACCTCTAGCTAGCCGACTCACTATAGGGATAATCGCCCTGAGCAAAGACC | 0.87 ± 0.0838
CTCGAGGATATCAAGATCTGGCCTCGGCTGAGTAAAAGGAACCTCTAGCTAGCCGACTCACTATAGGGATAATCGCCCTGAGCAAAGACC | 0.229 ± 0.0993
CTCGAGGATATCAAGATCTGGCCTCGGCGGGCTAAAAGGAACCTCTAGCTAGCCGACTCACTATAGGGATAATCGCCCTGAGCAAAGACC | -0.851 ± 0.105
CTCGAGGATATCAAGATCTGGCCTCGGCATAATAAAAGGAACCTCTAGCTAGCCGACTCACTATAGGGATAATCGCCCTGAGCAAAGACC | 2.68 ± 0.0776
CTCGAGGATATCAAGATCTGGCCTCGGCTTTTTATGAGGAACCTCTAGCTAGCCGACTCACTATAGGGATAATCGCCCTGAGCAAAGACC | 3.46 ± 0.0792
CTCGAGGATATCAAGATCTGGCCTCGGCGTTTTAAATGGAACCTCTAGCTAGCCGACTCACTATAGGGATAATCGCCCTGAGCAAAGACC | 1.63 ± 0.0846
CTCGAGGATATCAAGATCTGGCCTCGGCGGCCTAAAAGGAACCTCTAGCTAGCCGACTCACTATAGGGATAATCGCCCTGAGCAAAGACC | -0.691 ± 0.105

Sequence | binding signal [log2FC]
CTCGAGGATATCAAGATCTGGCCTCGGCAGCTTAAAAGGAACCTCTAGCTAGCCGACTCACTATAGGGATAATCGCCCTGAGCAAAGACC | 0.129 ± 0.0835
CTCGAGGATATCAAGATCTGGCCTCGGCGTTTTAGTTGGAACCTCTAGCTAGCCGACTCACTATAGGGATAATCGCCCTGAGCAAAGACC | 0.145 ± 0.11
CTCGAGGATATCAAGATCTGGCCTCGGCCCCGTAAAAGGAACCTCTAGCTAGCCGACTCACTATAGGGATAATCGCCCTGAGCAAAGACC | 2.52 ± 0.0899
CTCGAGGATATCAAGATCTGGCCTCGGCGAAATAAAAGGAACCTCTAGCTAGCCGACTCACTATAGGGATAATCGCCCTGAGCAAAGACC | 1.47 ± 0.0776
CTCGAGGATATCAAGATCTGGCCTCGGCGGTATAAAAGGAACCTCTAGCTAGCCGACTCACTATAGGGATAATCGCCCTGAGCAAAGACC | 1.44 ± 0.072
CTCGAGGATATCAAGATCTGGCCTCGGCGCGTATGCGGGAACCTCTAGCTAGCCGACTCACTATAGGGATAATCGCCCTGAGCAAAGACC | -1.09 ± 0.121
CTCGAGGATATCAAGATCTGGCCTCGGCATAGTAAAAGGAACCTCTAGCTAGCCGACTCACTATAGGGATAATCGCCCTGAGCAAAGACC | 1.98 ± 0.0822
CTCGAGGATATCAAGATCTGGCCTCGGCCTTTTAACAGGAACCTCTAGCTAGCCGACTCACTATAGGGATAATCGCCCTGAGCAAAGACC | 1.89 ± 0.0877
CTCGAGGATATCAAGATCTGGCCTCGGCTTTTTATGGGGAACCTCTAGCTAGCCGACTCACTATAGGGATAATCGCCCTGAGCAAAGACC | 3.53 ± 0.0874
CTCGAGGATATCAAGATCTGGCCTCGGCGCACTAAAAGGAACCTCTAGCTAGCCGACTCACTATAGGGATAATCGCCCTGAGCAAAGACC | 0.431 ± 0.0748
CTCGAGGATATCAAGATCTGGCCTCGGCATTTTAAAGGGAACCTCTAGCTAGCCGACTCACTATAGGGATAATCGCCCTGAGCAAAGACC | 2.62 ± 0.0783
CTCGAGGATATCAAGATCTGGCCTCGGCAAGGTAAAAGGAACCTCTAGCTAGCCGACTCACTATAGGGATAATCGCCCTGAGCAAAGACC | -0.357 ± 0.0936
CTCGAGGATATCAAGATCTGGCCTCGGCATGCCACGCGGAACCTCTAGCTAGCCGACTCACTATAGGGATAATCGCCCTGAGCAAAGACC | -1.08 ± 0.113
CTCGAGGATATCAAGATCTGGCCTCGGCTTGTTAAAAGGAACCTCTAGCTAGCCGACTCACTATAGGGATAATCGCCCTGAGCAAAGACC | 3.01 ± 0.0792
CTCGAGGATATCAAGATCTGGCCTCGGCTAGCCACGCGGAACCTCTAGCTAGCCGACTCACTATAGGGATAATCGCCCTGAGCAAAGACC | -1.07 ± 0.127
CTCGAGGATATCAAGATCTGGCCTCGGCCGTATAAAAGGAACCTCTAGCTAGCCGACTCACTATAGGGATAATCGCCCTGAGCAAAGACC | 2.31 ± 0.0858
CTCGAGGATATCAAGATCTGGCCTCGGCCTTTTATGAGGAACCTCTAGCTAGCCGACTCACTATAGGGATAATCGCCCTGAGCAAAGACC | 3.45 ± 0.0923
CTCGAGGATATCAAGATCTGGCCTCGGCTTTTTAAAGGGAACCTCTAGCTAGCCGACTCACTATAGGGATAATCGCCCTGAGCAAAGACC | 2.54 ± 0.0796
CTCGAGGATATCAAGATCTGGCCTCGGCATTTTAGCAGGAACCTCTAGCTAGCCGACTCACTATAGGGATAATCGCCCTGAGCAAAGACC | 0.721 ± 0.101

Reference: publication doi:10.1101/2024.03.05.583629
